Source: PubChem BioAssay (EPA / NIEHS)
Activity calls are given as the source filed them. Rule for the calls: active = hit-call score of the fitted dose curve at least 0.9, where 1 is the maximum; inactive = score below 0.9.

How the values were obtained:
[1] = read-out: Macrophage colony-stimulating factor (MCSF), CSF1 (gene 1435); experiment: BSK_LPS_MCSF: BioMAP Diversity Plus: LPS Assay for Macrophage colony-stimulating factor (MCSF) Biomarker Activity (AID 2283083); conditions: primary human HUVEC with PBMC; actives raise or lower the signal
How it was run: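 HUVEC + PBMC co-culture (human primary), 24 h post-dose; M-CSF by ELISA; gain/loss of signal fitted bidirectionally vs DMSO baseline.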

[2] = read-out: Tissue Factor, F3 (gene 2152); experiment: BSK_LPS_TissueFactor: BioMAP Diversity Plus: LPS Assay for Tissue Factor Biomarker Activity (AID 2283084); conditions: primary human HUVEC with PBMC; actives raise or lower the signal
How it was run: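 HUVEC/PBMC co-culture, LPS-activated; CD142 ELISA read 24 h post-dose; bidirectional curve fit vs DMSO negative control.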

[3] = read-out: Tumor necrosis factor (Homo sapiens) (UniProt P01375); experiment: BSK_LPS_TNFa: BioMAP Diversity Plus: LPS Assay for Tumour Necrosis Factor alpha (TNFa) Biomarker Activity (AID 2283085); conditions: primary human HUVEC with PBMC; actives raise or lower the signal
How it was run: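 Read-out is ELISA of TNFa in primary human endothelial cell–PBMC co-cultures at 24 h after compound. Activity in either direction was fitted against DMSO.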

[4] = read-out: Vascular cell adhesion molecule 1 (VCAM1), VCAM1 (gene 7412); experiment: BSK_LPS_VCAM1: BioMAP Diversity Plus: LPS Assay for Vascular cell adhesion molecule 1 (VCAM1) Biomarker Activity (AID 2283086); conditions: primary human HUVEC with PBMC; actives raise or lower the signal
How it was run: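 HUVEC + PBMC co-culture, LPS system; compound 24 h; VCAM-1 by ELISA; bidirectional fit vs DMSO control; parallel SRB (0.1%, TCA-fixed, 560 nm) for cytotoxicity.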

[5] = read-out: CD38, CD38 (gene 952); experiment: BSK_SAg_CD38: BioMAP Diversity Plus: SAg Assay for CD38 Biomarker Activity (AID 2283087); conditions: primary human HUVEC with PBMC; actives raise or lower the signal
How it was run: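 Human HUVEC plus PBMC co-culture stimulated with superantigen; CD38 measured by ELISA 24 h after chemical dosing. Fluorescence read-out, bidirectional fit against DMSO; cytotoxicity tracked in parallel by SRB and Alamar Blue.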

[6] = read-out: CD40, CD40 (gene 958); experiment: BSK_SAg_CD40: BioMAP Diversity Plus: SAg Assay for CD40 Biomarker Activity (AID 2283088); conditions: primary human HUVEC with PBMC; actives raise or lower the signal
How it was run: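 HUVEC/PBMC co-culture, 24 h post-dose; CD40 by ELISA, fluorescence intensity; bidirectional fit vs DMSO negative control.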

[7] = read-out: CD69, CD69 (gene 969); experiment: BSK_SAg_CD69: BioMAP Diversity Plus: SAg Assay for CD69 Biomarker Activity (AID 2283089); conditions: primary human HUVEC with PBMC; actives raise or lower the signal;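 for AC50: cell surface CD69 protein quantified by ELISA with fluorescence detection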
How it was run: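 Values derive from bidirectional fitting relative to DMSO vehicle. Cells: umbilical vein endothelium plus peripheral blood mononuclear cells, treated 24 h before fluorescent ELISA for CD69.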

[8] = read-out: Monocyte Chemoattractant Protein-1 (MCP1), CCL2 (gene 6347); experiment: BSK_SAg_MCP1: BioMAP Diversity Plus: SAg Assay for Monocyte Chemoattractant Protein-1 (MCP1) Biomarker Activity (AID 2283090); conditions: primary human HUVEC with PBMC; actives raise or lower the signal
How it was run: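 MCP-1 levels in the endothelial–PBMC SAg co-culture were quantified by ELISA at 24 h post-dosing; both increases and decreases versus DMSO scored. Cytotoxicity monitored by SRB total protein in parallel cultures.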

[9] = read-out: E-selectin (Homo sapiens) (UniProt P16581); experiment: BSK_SAg_Eselectin: BioMAP Diversity Plus: SAg Assay for Eselectin Biomarker Activity (AID 2283091); conditions: primary human HUVEC with PBMC; actives raise or lower the signal
How it was run: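 E-selectin ELISA readout at 24 h post-dosing in human umbilical vein endothelial cell/PBMC co-culture; gain or loss of signal fitted relative to DMSO baseline.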

[10] = read-out: Monokine induced gamma interferon (MIG), CXCL9 (gene 4283); experiment: BSK_SAg_MIG: BioMAP Diversity Plus: SAg Assay for Monokine induced gamma interferon (MIG) Biomarker Activity (AID 2283092); conditions: primary human HUVEC with PBMC; actives raise or lower the signal
How it was run: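 Values reflect bidirectional fitting of ELISA-measured MIG against DMSO vehicle, taken 24 h after dosing of a co-culture of human umbilical vein endothelial cells and peripheral blood mononuclear cells.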

[11] = BSK_SAg_PBMCCytotoxicity: PBMC Cytotoxicity Assessment in the BioMAP Diversity Plus: SAg Assay (AID 2283093); conditions: primary human HUVEC with PBMC;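 note: PBMC viability measured as Alamar Blue reduction fluorescence at 546/580 nm; fitted both ways against DMSO so a hit may be loss or gain of signal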;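 for AC50: PBMC superantigen activated with SEB plus TSST-1 one hour after compound addition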
How it was run: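 Human umbilical vein endothelial cells co-cultured with PBMC; PBMC (75,000/well) pre-treated with compound 1 h, then activated with SEB and TSST-1 (20 ng/mL final each) for 90 h. Alamar Blue added 6 h, fluorescence 546/580 nm; bidirectional fit versus DMSO.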

[12] = read-out: Interleukin-8 (IL8), CXCL8 (gene 3576); experiment: BSK_SAg_IL8: BioMAP Diversity Plus: SAg Assay for Interleukin-8 (IL8) Biomarker Activity (AID 2283094); conditions: primary human HUVEC with PBMC; actives raise or lower the signal
How it was run: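 ELISA read-out of IL-8 in a primary human vascular co-culture (umbilical vein endothelium plus PBMC), taken 24 h after compound addition. Values derive from bidirectional fits against DMSO negative controls.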

[13] = BSK_SAg_Proliferation: Cell Proliferation Assessment in the BioMAP Diversity Plus: SAg Assay (AID 2283095); conditions: primary human HUVEC with PBMC;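 note: relative cell number as total protein by SRB absorbance in sub-confluent culture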
How it was run: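 Cells (endothelium plus PBMC, human primary) were dosed with chemical, cultured 96 h, fixed in 10% TCA and stained with 0.1% SRB. Absorbance at 560 nm gave relative protein, fitted bidirectionally relative to DMSO.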

[14] = BSK_SAg_SRB: Viability Assessment in the BioMAP Diversity Plus: SAg Assay (AID 2283096); conditions: primary human HUVEC with PBMC;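 note: cells read one day after compound addition; hits may be either gain or loss of signal compared with DMSO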
How it was run: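 Endothelial/PBMC primary human co-culture; compound 24 h; fix 10% TCA, stain 0.1% SRB, A560; protein content as cytotoxicity proxy; bidirectional curve fit, DMSO = baseline.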

Measured: AC50

Tumor necrosis factor (Homo sapiens), sequence (P01375 whole entry, looked up): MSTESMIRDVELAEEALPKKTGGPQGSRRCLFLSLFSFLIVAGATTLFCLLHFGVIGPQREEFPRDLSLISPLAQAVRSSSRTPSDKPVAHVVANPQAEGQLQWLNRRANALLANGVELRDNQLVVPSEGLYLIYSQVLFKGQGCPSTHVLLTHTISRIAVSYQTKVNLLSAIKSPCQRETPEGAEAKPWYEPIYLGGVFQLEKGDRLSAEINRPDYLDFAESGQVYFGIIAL
E-selectin (Homo sapiens), sequence (P16581 whole entry, looked up): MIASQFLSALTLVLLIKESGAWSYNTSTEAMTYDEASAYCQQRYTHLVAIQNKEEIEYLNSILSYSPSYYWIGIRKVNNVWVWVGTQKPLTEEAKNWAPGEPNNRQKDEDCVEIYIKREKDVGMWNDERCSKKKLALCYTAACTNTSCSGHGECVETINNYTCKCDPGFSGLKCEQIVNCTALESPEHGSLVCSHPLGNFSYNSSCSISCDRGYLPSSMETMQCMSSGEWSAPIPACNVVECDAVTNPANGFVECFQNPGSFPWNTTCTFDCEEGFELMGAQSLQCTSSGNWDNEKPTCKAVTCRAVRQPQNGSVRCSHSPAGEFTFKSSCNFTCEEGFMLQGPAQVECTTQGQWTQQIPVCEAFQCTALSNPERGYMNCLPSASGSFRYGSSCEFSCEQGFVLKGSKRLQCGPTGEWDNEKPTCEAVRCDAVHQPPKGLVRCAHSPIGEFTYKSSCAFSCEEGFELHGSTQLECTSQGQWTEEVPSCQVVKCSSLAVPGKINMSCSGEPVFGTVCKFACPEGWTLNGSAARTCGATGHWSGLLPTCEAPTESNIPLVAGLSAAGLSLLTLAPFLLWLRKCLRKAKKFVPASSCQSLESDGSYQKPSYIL

N[C@@H](Cc1c[nH]c2ccccc12)C(=O)O
inactive: all assays above

Oc1ccc(O)cc1
active: [1] 9.78 µM | [3] 28.9 µM | [4] 20 µM | [5] 36.5 µM | [6] 11.4 µM | [7] 20 µM | [9] 23.9 µM | [11] 12.8 µM | [13] 7.06 µM
inactive: [2] | [8] | [10] | [12] | [14]

Cc1c(C)c2c(c(C)c1O)CCC(C)(COc1ccc(CC3SC(=O)NC3=O)cc1)O2 (centres undefined)
active: [1] 31.6 µM | [2] 34.8 µM | [3] 31.6 µM | [4] 30.5 µM | [5] 24.9 µM | [6] 14.9 µM | [7] 21.5 µM | [8] 32.6 µM | [9] 31.9 µM | [10] 31.6 µM | [11] 20 µM | [12] 32.8 µM | [13] 14.1 µM | [14] 23.7 µM

CCc1cc(C2=C(C(=O)O)N(c3ccccc3C(F)(F)F)S(=O)(=O)c3ccccc32)cc2c1OCO2
active: [5] 19.8 µM | [7] 11.1 µM | [13] 15.3 µM
inactive: all other assays above

O=C(Oc1ccccc1)c1cccc(C(=O)Oc2ccccc2)c1
active: [13] 24.2 µM
inactive: all other assays above

O=NO
inactive: all assays above

CO[C@@H]1COCC[C@@H]1N[C@@H]1CC[C@@](C(=O)N2CCc3ncc(C(F)(F)F)cc3C2)(C(C)C)C1
inactive: all assays above

CC(C)COC(=O)CCCCC(=O)OCC(C)C
inactive: all assays above

CCCCC(CC)COC(=O)CCCCCCCC(=O)OCC(CC)CCCC (centres undefined)
inactive: all assays above

Cc1ccc(C(C)(C)C)c(O)c1
inactive: all assays above

CCCCCCCCCCCCCCCCO
inactive: all assays above

C=CCCCCCCCCCCCC
inactive: all assays above

O=C(NS(=O)(=O)/C=C/c1cccs1)c1ccc(F)cc1Br
active: [6] 3.97 µM | [13] 3.54 µM
inactive: all other assays above

OCC(CO)n1cnc(-c2ccc(F)cc2)c1-c1ccnc(Oc2ccccc2)n1
inactive: [4] | [5] | [6] | [9] | [10] | [14]
active: [1] 1.72 µM | [2] 0.532 µM | [3] 0.416 µM | [7] 3.97 µM | [8] 2.02 µM | [11] 2.47 µM | [12] 0.24 µM | [13] 18.1 µM

CC(C)c1cccc(C(C)C)c1NC(=O)NS(=O)(=O)c1cc(C(C)(C)O)co1
inactive: all assays above

C#CC(O)C(CC)CCCC (centres undefined)
inactive: all assays above
